# Measured values taken from PubChem BioAssay (EPA / NIEHS).
# The source made the active and inactive calls. How the source made its calls: active means hit-call score of the fitted dose curve at least 0.9, where 1 is the maximum; inactive means score below 0.9.
# Read-out: Decorin, DCN (gene 1634)
# Experiment: BSK_MyoF_Decorin: BioMAP Diversity Plus: MyoF Assay for Decorin Biomarker Activity (AID 2284265)
# Conditions: primary human lung fibroblasts
# Description: BSK_MyoF is a cell-based, multiplexed-readout assay that uses lung fibroblasts, […], with measurements taken at 24 hours after chemical dosing in a microplate: 96-well plate.BSK_MyoF_Decorin is an assay component measured in the BSK_MyoF assay. It measures Decorin antibody related to regulation of gene expression using ELISA technology.Data from the assay component BSK_MyoF_Decorin was analyzed at the endpoint, BSK_MyoF_Decorin, in the positive analysis fitting direction relative to DMSO as the negative control and baseline of activity. Using a type of binding reporter, gain or loss-of-signal activity can be used to understand protein changes. To generalize the intended target to other relatable targets, this assay endpoint is annotated to the 'cell adhesion molecules' intended target family, where the subfamily is 'decorin'.
# The levels of cell surface (or secreted, indicated by the prefix "s") biomarker endpoints were measured by ELISA. Overt cytotoxicity to cells in confluent adherent cultures (all systems other than the BT system) was assessed by measuring total protein levels using sulforhodamine B (SRB) staining in parallel cultures at the time of biomarker measurements, indicated as SRB endpoints. For proliferation assays for adherent cell types, individual cell types are cultured at sub-confluence and relative cell numbers quantified by SRB staining at time points optimized for each system (48 h: 3C and CASM3C systems; 72 h: BT and HDF3CGF systems; 96 h: SAg system). SRB was performed by staining cells with 0.1% SRB after fixation with 10% TCA and reading wells at 560 nm.Viability and proliferation of PBMC (T cells) was quantified by Alamar Blue reduction for the SAg and BT systems. For PBMC viability (referred to as PBMC Cytotoxicity within the assay endpoint names), cells were plated (75,000/well in a 96-well plate) and then chemical samples added for 1 h before addition of activators, SEB and TSST-1 (20 ng/mL final concentration each). Cells were incubated for 90 h. Then, Alamar Blue (20 uL/well) (Invitrogen, Cat DAL1100) was added for 6 h, and the plates were read with a fluorescence microplate reader at 546/580 nm (excitation/emission). For PBMC proliferation, cells were plated and activated as above but incubated for only 16 h prior to addition of Alamar Blue. Plates were read after 6 h.
Structure (SMILES),outcome,AC50
CCn1c2ccccc2c2cc(N)ccc21,inactive,
CCCCC(CC)COCCC#N (stereo not drawn),inactive,
CC(=O)Nc1ccccc1O,inactive,
N#Cc1ccc(CC(=NNC(=O)Nc2ccc(OC(F)(F)F)cc2)c2cccc(C(F)(F)F)c2)cc1,inactive,
CN(CCOc1ccc(CC2SC(=O)NC2=O)cc1)c1ccccn1 (stereo not drawn),inactive,
CC(C)(COC(=O)c1ccccc1)COC(=O)c1ccccc1,inactive,
CNC[C@H](O)c1cccc(O)c1,inactive,
c1ccc2c(c1)c1cccc3ccc4cccc2c4c31,inactive,
CC(C)c1ccc(C(C)C)cc1,inactive,
O=P(c1ccccc1)(c1ccccc1)c1ccccc1,inactive,
Cc1ccc(O)c(C(C)(C)C)c1,inactive,
CCCCCCCCCC=O,inactive,
CCCCC(CC)COC(=O)/C=C\C(=O)OCC(CC)CCCC (stereo not drawn),inactive,
CC1CCC(C(C)CS)CC1S (stereo not drawn),,10.1 µM (active)
Cc1ccc(Nc2ccc(O)c3c2C(=O)c2ccccc2C3=O)cc1,inactive,
CC(=O)O[C@]1(C(C)=O)CC[C@H]2[C@@H]3C[C@H](C)C4=CC(=O)CC[C@]4(C)[C@H]3CC[C@@]21C,inactive,
O=C=NC1CCC(CC2CCC(N=C=O)CC2)CC1 (stereo not drawn),inactive,
O=C(O)C[C@H](O)C[C@H](O)/C=C/c1c(C2CC2)nc2ccccc2c1-c1ccc(F)cc1,inactive,
BrC1CCC(Br)C(Br)CCC(Br)C(Br)CCC1Br (stereo not drawn),inactive,

Structure (SMILES),outcome,AC50
CC(C)Oc1ccccc1O,inactive,
O=C(O)c1cn(C2CC2)c2cc(N3CCNCC3)c(F)cc2c1=O,inactive,
O=C(O)c1cn(-c2ccc(F)cc2)c2cc(N3CCNCC3)c(F)cc2c1=O,inactive,
C=C[Si](OCC)(OCC)OCC,inactive,
CC1COc2ccccc2N1C(=O)C(Cl)Cl (stereo not drawn),inactive,
Cc1ccc2n[nH]nc2c1,inactive,
C#C[C@]1(O)CC[C@H]2[C@@H]3CCC4=Cc5oncc5C[C@]4(C)[C@H]3CC[C@@]21C,inactive,
O=C1CCCCCCCCCCCCCCO1,inactive,
O=[N+]([O-])c1cc(C(F)(F)F)ccc1Cl,inactive,
COC(=O)c1ccc(C)cc1,inactive,
CCCCC/C=C/C=C/C=O,,20 µM (active)
CCc1c(C)cc(N)c(CC)c1N,inactive,
Nc1cc([N+](=O)[O-])ccc1Cl,inactive,
C=C(C)C(=O)O[C@H]1C[C@@H]2CC[C@@]1(C)C2(C)C,,31.7 µM (active)
CCCCCCCCC=O,inactive,
CC(=O)/C=C/C1=C(C)CCCC1(C)C,inactive,
O=C1OC2(c3cc(Br)c(O)c(Br)c3Oc3c2cc(Br)c(O)c3Br)c2c(Cl)c(Cl)c(Cl)c(Cl)c21,,13.2 µM (active)
CCCCCCCCCCCCCCCCCC(=O)OCC(CC)CCCC (stereo not drawn),inactive,
c1ccc2sc(SN(C3CCCCC3)C3CCCCC3)nc2c1,inactive,
